Platelet DG rel = modulates dense granule release in human platelets; human platelet-rich plasma, SFLLRN dense granule ATP release, luminescence; inhibition, %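 (compounds screened at 7.5 µM in platelet-rich plasma)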; 0.22% of 300,000 active; AID 1663;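 active means mean replicate score, as percent of positive control, at or above 50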
HIF act = HIF pathway transcriptional activation; 0.32% of 300,000 active; AID 1910; activation, % at 7.5 µM (by protocol); U2OS HRE-luciferase reporter, luminescence; normalized: DMSO 0%, desferrioxamine 100%;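 active means mean activation of at least 10% of the iron chelator positive control signal, with at least half of replicates also reaching 10%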
NTR1 ag = activates human neurotensin receptor 1; NTR1-U2OS beta-arrestin-GFP spot imaging, agonist mode; activation, % at 20 µM; 0.17% of 330,000 active; AID 493036;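 active means activation at or above 40% of the spot to cytoplasm intensity ratio, with at least 20 cells analyzed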;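 further: 0% = DMSO without peptide and 100% = 100 nM NTR1 peptide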
Target sequence (P30989 whole entry, looked up): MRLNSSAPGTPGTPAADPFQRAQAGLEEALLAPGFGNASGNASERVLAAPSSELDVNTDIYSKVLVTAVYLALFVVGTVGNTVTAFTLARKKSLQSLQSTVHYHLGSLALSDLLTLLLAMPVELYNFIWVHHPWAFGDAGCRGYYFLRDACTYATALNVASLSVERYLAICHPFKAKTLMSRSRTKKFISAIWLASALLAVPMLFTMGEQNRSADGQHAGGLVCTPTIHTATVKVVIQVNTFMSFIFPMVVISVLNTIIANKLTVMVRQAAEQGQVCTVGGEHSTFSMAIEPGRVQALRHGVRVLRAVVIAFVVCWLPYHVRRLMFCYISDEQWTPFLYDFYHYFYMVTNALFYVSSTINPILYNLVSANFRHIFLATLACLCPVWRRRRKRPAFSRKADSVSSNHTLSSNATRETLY
Numbers without * were called inactive; nt = no result shown. Hits are enriched below; roughly 0.63% of the tested compounds scored in any of these assays.

SMILES	Platelet DG rel	HIF act	NTR1 ag
CCc1ccccc1NC(=O)N1CCC(NC(=O)C(Cc2ccc(OC)c(OC)c2)NC(C)=O)CC1 (stereo not given)	0	0	-1
Oc1ccc(-c2csc(-c3c[nH]c4ccccc34)n2)c(O)c1	5	8	17
COc1cccc(CNC(=O)c2cc(S(=O)(=O)N3CCCC3)cn2C)c1	57*	-1	-2
CC(=O)NC(c1cc(Cl)c2cccnc2c1O)C(C)C (stereo not given)	nt	nt	3
COc1ccc(O)c(/C=N/NC(=O)c2ccc(CSc3nc(C)cc(C)n3)cc2)c1	-5	29*	1
Cc1cc(C)n2c(=O)c3ccc(Cl)cc3nc2c1C#N	5	-1	1
FC(F)(F)c1cc(N2CCOCC2)nc(-c2ccccc2)n1	-2	0	7
CCc1cccc(NS(=O)(=O)c2ccc3c(c2)CCC(=O)N3)c1	1	0	-1
O=C(c1sc2cc([N+](=O)[O-])ccc2c1Cl)N1CCOCC1	-3	0	-1
CC(=O)NC(c1ccc(C)cc1)c1cc(Cl)c2cccnc2c1O (stereo not given)	-4	9.8*	2
COc1cc(C(=O)Nc2sc(C)c(C)c2C(=O)O)cc(OC)c1OC	5	165*	3
CC(C(=O)NNS(=O)(=O)c1cccc(C(F)(F)F)c1)n1nnc(N2CCOCC2)n1 (stereo not given)	-12	1	0
COc1cccc(CN2CCC(N(CCc3ccccc3)Cc3ccccc3)CC2)c1OC	-5	582*	5
CC(C)(C)NC(=O)CN(Cc1cccs1)C(=O)CNS(=O)(=O)c1ccc(F)cc1	1	1	-1
Nc1ccc(N=Nc2ccccc2O)c(N)c1	13	3	-1
CCCCC(=O)NC(c1ccc(C(C)C)cc1)c1ccc2cccnc2c1O (stereo not given)	3	103*	5
Cc1ccc(Cn2nc3c4cc(F)ccc4n(Cc4ccc(F)cc4)cc-3c2=O)cc1	-1	0	0
O=C(CSc1cccc(C(F)(F)F)c1)NC(=O)c1ccccc1	-9	0	0
COCCOC(=O)C1=C(C)NC2=C(C(=O)CC(C)(C)C2)C1c1ccc2c(c1)OCO2 (stereo not given)	-14	0	0
O=C(N/N=C/c1cc(Br)cc(Br)c1O)c1cccc(N2CCCC2=O)c1	2	9.6*	5
COc1ccc(NC(=O)N2CCCc3ccccc32)cc1	-3	2	2
COC(=O)c1nn(-c2ccc(-c3ccccc3)cc2)cc1O	64*	-1	2
O=C(Nc1cc(S(=O)(=O)Nc2ccc(Cl)cc2)ccc1O)c1ccc(S(=O)(=O)N2CCCCCC2)cc1	-1	0	17
Cc1cc(Br)cc(/C=N/NC(=O)c2ccc3c(c2)OCO3)c1O	4	13*	8
CCc1cccc2c1NC(=O)C21N2CCCC2C(C(=O)c2ccc3ccccc3c2)C12C(=O)Nc1ccccc12 (stereo not given)	16	2	23
SMILES	Platelet DG rel	HIF act	NTR1 ag
O=C(/C=C/Nc1ccc(Br)cc1F)c1ccccc1	50*	-3	0
Cc1nc(Nc2ccc(C(=O)O)cc2)nc(Nc2ccc(C(=O)O)cc2)c1[N+](=O)[O-]	17	0	1
O=C(N/N=C\c1c(O)ccc2ccccc12)c1ccc(Cn2cccn2)o1	-6	38*	2
Cc1cc(SCC(=O)N/N=C/c2ccccc2C(=O)O)c(C)cc1Br	2	21*	-1
O=C(Nc1ccc(-c2nc3cccnc3s2)cc1)c1cccnc1Cl	-1	1	0
COc1ccc(C(NC(=O)c2cccnc2)c2cc(Cl)c3cccnc3c2O)cc1OC (stereo not given)	-13	12*	-1
CN(C(=O)c1ccc(NC(=O)C2CCCN(C(=O)OC(C)(C)C)C2)cc1)C1CCCCC1 (stereo not given)	nt	nt	4
CC(C)(O)C#Cc1ccc(C(=O)NCc2ccccc2)s1	2	0	2
CCC(=O)NC(c1cccs1)c1cc([N+](=O)[O-])c2cccnc2c1O (stereo not given)	6	6	3
COC(=O)CCc1c(C)nc(N)[nH]c1=O	-2	0	0
C(=C1/CCCC2=C1Nc1ncnn1C2c1ccccc1)/c1ccccc1 (stereo not given)	22	2	73*
CCCCc1ccc(NC(=O)CSc2nc(=O)n(CCN(CC)CC)c3c2CCC3)cc1	3	0	4
O=[N+]([O-])c1ccc(O)c(/C=N/Nc2ccc(Cl)nn2)c1	5	64*	3
COc1ccccc1N1CCN(Cc2cccs2)CC1	-1	0	0
Cc1cc(C)c(C#N)c(SCc2ccc(F)cc2)n1	-2	0	-2
O=c1cc2n(c(=O)[nH]1)CCC1=C2CCCC1	0	0	6
CCN=c1scc(-c2ccc(F)cc2)n1/N=C/c1ccccn1	-10	5	4
c1ccc(-c2nnc3sc(-c4cc5ccccc5o4)nn23)cc1	6	17*	10
Nc1c(-c2ccc(Cl)cc2)cnn1-c1ccccc1	37	3	-1
CCC(C)NC(=O)NC1C(NC(=O)NC(C)CC)N(C)C(=O)N1C (stereo not given)	-9	0	2
CCCc1cc(C(=O)N2CCCC(N3CCN(c4ccccc4F)CC3)C2)n(C)n1 (stereo not given)	53*	0	0
O=C(NN1C(=O)C2C3C=CC([C@H]4CC34)[C@@H]2C1=O)c1ccc(Br)cc1 (stereo not given in full)	-4	0	1
O=C(N/N=C/c1cc(Cl)cc(Cl)c1O)c1ccncc1	6	29*	0
O=C(OCc1ccc(COC(=O)c2ccccn2)cc1)c1ccccn1	10	0	0
COc1ccc(C(C)=O)cc1CN(c1ccccc1OC)S(=O)(=O)c1cccs1	7	0	0
SMILES	Platelet DG rel	HIF act	NTR1 ag
O=C(Cn1cnc2c(OCc3ccccc3)ncnc21)N1CCN(c2ccccn2)CC1	nt	nt	4
C/C(=N\NC(=O)CC#N)c1cc2ccccc2oc1=O	2	nt	-1
Cc1ccc2nc(-c3ccncc3)c(NC3CCCCC3)n2c1	-7	452*	2
Clc1ccc(/C=C/c2nc3ccccc3[nH]2)cc1	78*	-3	0
Cc1ccc(O)c(/C=N/NC(=O)c2[nH]ncc2Br)c1	27	7	2
CN1CCN(NC(=O)c2cc(-c3cccc(Cl)c3)nc3ccccc23)CC1	-44	0	0
COc1ccc(/C=c2\sc3nc(-c4ccccc4)c(-c4ccccc4)n3c2=O)cc1OC	0	0	1
COc1ccc(C2c3c(-c4ccccc4O)n[nH]c3C(=O)N2Cc2ccco2)cc1OC (stereo not given)	0	-1	2
CC(C)(CO)NCC(O)COc1ccc2c(c1)CCC2 (stereo not given)	51*	0	-1
Oc1c(C(c2ccccc2Cl)N2CCCC2)ccc2cccnc12 (stereo not given)	-6	59*	13
